G9a block = G9a (human) methyltransferase inhibition; Q96KQ7; G9a H3K9 monomethylation, AlphaScreen, 2 h; Potency, µM (highest dose often 102 µM), inactives show top-dose activity, negative = inhibition, usual class: inhibitors; 350,000 tested, 8.8% active; also: potency is read from the fitted curve at half-maximal effect; % is scaled to controls: 0 for no effect and ±100 for the full control effect; nearly all actives have a fitted effect of over 75% in size
Target sequence (Q96KQ7 913-1193 limits assumed): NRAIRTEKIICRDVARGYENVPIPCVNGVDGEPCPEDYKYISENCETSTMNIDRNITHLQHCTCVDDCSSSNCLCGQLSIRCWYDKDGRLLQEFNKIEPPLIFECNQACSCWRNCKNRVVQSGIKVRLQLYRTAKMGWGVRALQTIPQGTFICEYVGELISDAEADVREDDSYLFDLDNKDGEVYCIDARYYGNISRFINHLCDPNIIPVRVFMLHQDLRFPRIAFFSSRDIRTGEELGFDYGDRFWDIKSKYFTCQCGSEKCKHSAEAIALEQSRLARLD
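Chemiluminescent proximity detection of H3K9 monomethylation, read after 10 min bead incubation in the dark. Reaction: 20 nM G9a, 500 nM biotin-H3K9 peptide, 20 uM SAM cofactor, 2 h, room temperature, following 15 min enzyme-compound preincubation.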
JMJD2A Tudor inh = blocks the human JMJD2A Tudor domain. 390,000 tested, 4.4% active. Potency, µM (highest dose often 114 µM), for inactives: at the top dose activity change, negative = inhibition, actives largely listed as inhibitors. AlphaScreen JMJD2A-Tudor / H3K4me3 peptide binding. O75164. AID 504339; also: potency is read from the fitted curve at half-maximal effect; % is scaled to controls: 0 for no effect and ±100 for the full control effect; nearly all actives have a fitted effect of over 50% in size
PLK1 PBD block = PLK1 (human) polo-box domain binding inhibition; Plk1 PBD binding of FITC phosphopeptide, fluorescence polarization; 360,000 tested, 2.8% active; AID 720504; P53350; Potency, µM, for inactives: max response, negative = inhibition, hits mostly inhibitors; also: potency is read from the fitted curve at half-maximal effect; series mostly up to about 57 µM; % is scaled to controls: 0 for no effect and ±100 for the full control effect; nearly all actives have a fitted effect of over 65% in size
HP1b chromo inh = blocks HP1-beta chromodomain binding to methylated histone tails; P83916; AlphaScreen HP1-beta / biotin-H3K9me3 peptide binding; Potency, µM (highest dose often 114 µM), for the others: top-dose activity change, negative = inhibition, most hits filed as inhibitors; 390,000 tested, 0.56% active; also: potency is read from the fitted curve at half-maximal effect; nearly all actives have a fitted effect of over 70% in size
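HP1-beta protein (50 nM final) preincubated 30 min at room temperature with biotinylated H3(1-18)K9me3 peptide (50 nM) in PBS pH 7.4, 0.01% Tween-20, then compound added for 30 min. AlphaScreen streptavidin donor/nickel chelate acceptor beads (10 ug/mL final), 30 min dark, luminescence read.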
PI5P4K alpha inh = blocks human PI5P4K alpha kinase activity; P48426; PI5P4Kalpha enzyme, ADP-Glo luminescence, 60 min; stronger effect = lower value; max response, %; 330,000 tested, 1.2% active; AID 652105; active = max response of -50% or lower; inconclusive = between -30% and -50%; inactive = -30% or higher; also: value at the top dose of about 77 µM; % is scaled to controls: 0 for no effect and ±100 for the full control effect
Target sequence (P48426 whole entry, looked up): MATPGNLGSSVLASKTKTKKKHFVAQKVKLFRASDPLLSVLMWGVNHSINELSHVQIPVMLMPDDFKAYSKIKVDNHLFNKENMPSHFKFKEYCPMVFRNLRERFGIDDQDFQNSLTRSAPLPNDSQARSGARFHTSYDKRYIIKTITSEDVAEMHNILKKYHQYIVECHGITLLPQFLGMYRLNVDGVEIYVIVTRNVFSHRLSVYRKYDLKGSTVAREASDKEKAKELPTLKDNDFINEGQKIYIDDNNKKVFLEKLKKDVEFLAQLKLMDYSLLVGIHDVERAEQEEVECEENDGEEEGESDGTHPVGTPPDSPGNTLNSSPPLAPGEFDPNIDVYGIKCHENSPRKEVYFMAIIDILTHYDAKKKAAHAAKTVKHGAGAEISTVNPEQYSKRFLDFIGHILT
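Controls without substrate or without enzyme flank wells where PI5P4Kalpha converts substrate using 5 microM ATP (final). Incubation lasts 60 minutes at room temperature; ADP formed is read by ADP-Glo luminescence.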
BAZ2B inh = BAZ2B (human) inhibition; 360,000 tested, 4.4% active; Q9UIF8; Potency, µM (series often up to 114 µM), for the others: at the highest dose activity change, negative = inhibition, most hits filed as inhibitors; AlphaScreen BAZ2B-H3K14Ac peptide displacement; also: potency is read from the fitted curve at half-maximal effect; % is scaled to controls: 0 for no effect and ±100 for the full control effect; nearly all actives have a fitted effect of over 60% in size
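Inhibition is scored as reduced AlphaScreen emission. The BAZ2B/b-H3(5-23)K14Ac complex (50 nM each) in PBS pH 7.4, 0.01% Tween-20 meets compound (up to 110 uM) for 30 min at RT before bead addition.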
* marks the source's active call; other numbers are inactive results; ? = inconclusive; · = not tested or not shown; [ ] = another dose, or the depositor's remark. A selection: hits, their analogues and other compounds. The true share with any hit is near 12%. Unless noted, calls follow the shape of the dose curve; as a rule, active = well fitted curve in the direction sought with a large enough effect; inconclusive = small, poorly fitted or top-dose-only effect, or another doubt; inactive = no such curve, though single readings can be large; an effect the other way counts as inactive or inconclusive.

SMILES | G9a block | JMJD2A Tudor inh | PLK1 PBD block | HP1b chromo inh | PI5P4K alpha inh | BAZ2B inh
Cc1ccn2cc(-c3cccc(NC(=O)C(C)C)c3)nc2c1 | -22% | ? | 21µM* | 15% | -8 | -19%
Cc1ccc(OCc2ccc(C(=O)O)o2)c([N+](=O)[O-])c1 | 50µM* | -11% | -5% | 20% | -17 | -4%
Cc1ccnc2nc(C(=O)OCC(=O)NCc3cccc(Cl)c3)nn12 | -14%[2.33 µM] | -13% | -6% | 13% | -11 | 7%
Cc1ccnc(NC(=O)CCC(=O)N(CC(=O)NCc2ccccc2)c2ccc3c(c2)OCO3)c1 | -17%[59 µM] | -23%[11.4 µM] | 3µM* | -14% | ? | 0%
N#CC/C(N)=N/Nc1nc2ccccc2nc1Cc1ccccc1 | 50µM* | ? | -19% | -5%[57 µM] | -3 | -16%
COC(=O)c1c(NC(C)=O)sc2c1CCCC2 | -26%[59 µM] | 3% | -3% | 33% | -3 | -12%
CO[C@]1(NC(=O)C2SC(=C(C(N)=O)C(=O)O)S2)C(=O)N2C(C(=O)O)=C(CSc3nnnn3C)CS[C@H]21 (some centres undefined) | 17%[21.5 µM] | · | · | · | · | ·
Cc1ccsc1/C=C/C1=Cc2c(sc(NC(=O)CSc3n[nH]c(N)n3)c2C#N)C(C)(C)C1 | 35µM* | ? | -27% | -20% | · | ?
CCn1c(SCC(=O)NCc2ccc3c(c2)OCO3)nnc1-c1ccncc1 | -50% | -12% | 4% | 30% | -6 | -12%
COC(=O)C1C(O)=C(C(C)=Nc2cccc3ccccc23)C(=O)CC1(C)C (centres undefined) | -64% | 79µM* | -13% | -5% | 2 | -32%
COc1cc(/C=N/Nc2cccc3cccnc23)cc(OC)c1O | 10µM* | ? | -10% | ? | -4 | 28µM*
CCCCC(=O)Nc1nnn(CCC)n1 | 4%[12.7 µM] | -7% | -5% | 7% | · | 4%
Cc1ccc(C(C(=O)NC2CCCC2)N(CCCO)C(=O)Cn2nnc(-c3ccc(C)o3)n2)cc1 (centres undefined) | 8% | -26% | -15% | -8% | -7 | -3%
COc1cc(OC)cc(C(=O)NCC(=O)Nc2ccc(-c3ccccc3)cc2)c1 | 14% | -9% | 5% | 13% | 4 | 3%
Cc1[nH]c2ccccc2c1/C=C/c1nc2ccccc2c(=O)[nH]1 | -112% | -3% | -7% | 16% | -63* | -32%
CNC(=O)c1sc2nc(-c3ccc(OC)cc3)cn2c1C | 50µM* | -31% | -3% | 14% | -4 | ?
Cc1oc2c(c(C)cc3oc(=O)c(CC(=O)NCCc4ccccc4F)c(C)c32)c1C | 3%[59 µM] | -9% | · | 35% | · | -1%
O=S(=O)(c1cccs1)N1CCN(C/C=C/c2ccccc2)CC1 | -2%[12.7 µM] | -11% | -7% | 1% | -7 | 1%
O=C(COc1ccccc1[N+](=O)[O-])N1CCCc2ccccc21 | 71µM* | -15% | -4% | 19% | -7 | -7%
CCOC(=O)C1CCCN(c2nc3c(S(=O)(=O)c4ccc(Br)cc4)nnn3c3ccsc23)C1 (centres undefined) | -15%[59 µM] | 89µM* | · | 35% | · | -9%
CCC(=O)OCCNc1cc(SCCC(=O)OC)c2nonc2c1[N+](=O)[O-] | 13µM* | -16%[57.1 µM] | ? | 12%[57 µM] | -7 | -8%
O=C(COC(=O)C(Cc1ccccc1)NC(=O)c1ccc(Cl)cc1)c1ccc(Cl)cc1 (centres undefined) | 3%[59 µM] | -23% | 11µM* | 19% | -9 | 1%
CCOC(=O)C1=C(CC)Nc2ccccc2N/C1=N\S(=O)(=O)c1cc(Br)ccc1Br | 1%[59 µM] | ? | 21µM* | -13% | -27 | ?
Cc1ccc(NC(=O)CN(C)S(=O)(=O)c2ccc3[nH]c4c(c3c2)CCCC4)c(Cl)c1 | 11µM* | ? | · | 6% | · | -30%
CC(C)CN(C(=O)COC(=O)c1cc2c(s1)CCC2)C1CCS(=O)(=O)C1 (centres undefined) | -34%[59 µM] | ? | ? | -12% | -62* | 56µM*
SMILES | G9a block | JMJD2A Tudor inh | PLK1 PBD block | HP1b chromo inh | PI5P4K alpha inh | BAZ2B inh
CN(C)c1ccc(/C=N/N2C(=S)SC(C)(C)C2N(O)C(=O)Nc2ccc([N+](=O)[O-])cc2)cc1 (centres undefined) | 16%[12.7 µM] | 56µM* | 27µM* | ? | 0 | ?
Cc1ccc(CSc2nc3ccccc3c(=O)[nH]2)cc1 | 4%[59 µM] | 2% | -20% | 37% | 2 | -4%
Oc1c(Br)cc(/C=N/n2c(-c3ccccc3)n[nH]c2=S)c(Br)c1O | 1.8µM* | · | · | · | · | 1.8µM*
COc1ccc(C(=O)O)cc1S(=O)(=O)NCc1ccccn1 | 6% | ? | -1% | 13% | 4 | 71µM*
CCOC(=O)CSC1=C(C#N)C(c2ccc3c(c2)OCO3)CC(=O)N1 (centres undefined) | -20%[59 µM] | 5%[11.4 µM] | -17% | 33% | 3 | 0%
O=C1N(c2ccccc2)C(c2ccccc2)C12CCCCC2 (centres undefined) | · | 30% | -2% | 88% | 4 | ·
CCNc1nc(C#N)nc2c1ncn2-c1cccc(Cl)c1 | · | -1% | · | · | · | ·
Cc1nc2ccc(C(=O)N3CCCC(CO)(Cc4ccc(F)cc4F)C3)cc2nc1C (centres undefined) | 26%[0.0925 µM] | -4% | 0% | 39% | 3 | ?
CCOC(=O)c1c(NC(=S)Nc2ccc(Cl)cc2)sc(C)c1C | ? | -10% | -15% | -1% | 0 | -1%
O=C(OCC1CCCO1)c1ccc2c(c1)N(Cc1c(F)cccc1Cl)C(=O)c1ccccc1S2(=O)=O (centres undefined) | -27%[59 µM] | -16% | · | 30% | · | -9%
CC(=O)c1c(C)[nH]c(C(=O)OCC(=O)Nc2ccc(C)cc2[N+](=O)[O-])c1C | ? | -19% | -23% | 2% | 0 | ?
O=C(CCCCCNC(=O)N1CCn2c1nc1ccccc12)N[C@@H](Cc1ccccc1)C(=O)O | · | -7% | 4% | 29% | 1 | 3%[57.1 µM]
CCOc1ccc(CNC(=O)C(CC)n2nc(C)n3c(cc4occc43)c2=O)cc1OC (centres undefined) | 50µM* | -7% | 5% | 31% | -4 | -6%
CCc1c(C)sc2c1CCN(C(=O)Nc1ccc(F)c(Cl)c1)C2c1ccc(F)cc1 (centres undefined) | 7%[59 µM] | -4% | · | 18% | · | -21%
CC(=O)NN1C(=O)/C(=C/c2ccc(Br)o2)SC1=S | 50µM* | 13%[11.4 µM] | 11µM* | 50µM* | ? | -37%
O=C(O)C/C(=C\c1ccc(N2CCOCC2)c([N+](=O)[O-])c1)c1nc2ccccc2s1 | ? | -9%[11.4 µM] | ? | -6% | -54* | 50µM*
CNC(=O)/C(C#N)=C/c1cn(CC(=O)OC)c2ccccc12 | 4% | -16% | 5% | 23% | 0 | -24%
CCn1cnc2c(Nc3ccc(CCC(=O)N=C(N)N)cc3)nc(C#N)nc21 | · | -9% | · | · | · | ·
O=C(Nc1ccc(Cl)cc1)c1cnn2c1NC(c1ccccc1)=CC2c1ccccc1 (centres undefined) | 10µM* | ? | · | -7% | · | -33%
COc1ccc(-n2c(-c3ccc(Cl)cc3)c[nH]c2=S)cc1 | ? | -22% | -4% | 20% | -15 | ?
COc1ccc(C(CNC(=O)c2cccc(S(=O)(=O)Nc3ccc(F)cc3)c2)N2CCCCC2)cc1 (centres undefined) | · | -23% | -5% | 4% | 1 | ·
CN(C)c1ccc(/C=C/C(=O)c2cc(Cl)ccc2O)cc1 | 4µM* | 13µM* | 9% | ? | 24 | 6.3µM*
COc1ccc(C(=O)/C=C/c2ccccc2)c(O)c1 | ? | ? | -22% | ? | 8 | 45µM*

Compound activity: PubChem, National Center for Advancing Translational Sciences (NCATS)
